Test results: PubChem BioAssay (NCI)
Several values for one entry are separate records, joined by “and”; a condition that tells them apart may be missing. Equal values may be shown once. About 83,000 compounds went through this panel and 20% of them were active in at least one assay; those are over-represented in the sample as a whole.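 Values shown are percent growth following 48 h exposure of cells in 96-well plates to a single concentration of compound; below 10 was considered active.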 Activity calls are given as the source filed them.

system: T-47D breast; assay: NCI-60 one-dose screen, 48 h (100 = growth as untreated, 0 = no growth, -100 = all killed); details: 1 µM
Method: Growth inhibition of the T-47D human tumor cell line is measured as a screen for anti-cancer activity. Cells are grown in 96 well plates and exposed to the test compound for 48 hours. Compounds are tested at a single concentration, which is 10^-5 M for most compounds. The reported endpoint is percent growth (GI% or GIPRCNT), where numbers from 0 - 100% represent growth inhibition, and numbers from -100% - 0 represent cell death. For example, a value of 40 represents 60% growth inhibition. A value of 0 means no net growth occurred over the course of the experiment. A value of -40 indicates 40% of cells at the beginning of the experiment died by the end of the experiment. A value of -100 means all cells are dead at the end of the experiment.
NCI-60 Human Tumor Cell Lines Screen was performed using the standard one-dose NCI protocol, which is described in more detail at https://dtp.cancer.gov/discovery_development/nci-60/default.htm.
Compounds with GIPRCNT values below 10 were considered active. Activity score was based on GIPRCNT using the following formula: […]
Score is 0 for GIPRCNT values of 100 or above, 50 for GIPRCNT values of 0, and 100 for GIPRCNT values of -100.

Structure (SMILES) | growth
CNC(=O)c1cc(Oc2ccc(CC(=O)Nc3cc(C(C)(C)C)nn3C)cc2)ccn1 | 57.4% (inactive)

same assay, conditions: 10 µM

Structure (SMILES) | growth
CNC(=O)c1cc(Oc2ccc(CC(=O)Nc3cc(C(C)(C)C)nn3C)cc2)ccn1 | 44.7% (inactive)
CC(C)(C)c1cc(NC(=O)Cc2ccc(-c3cnc4cc(-c5cnn(CCN6CCOCC6)c5)ccc4n3)cc2)no1 | 15.6% (inactive)

same assay, conditions: 10 µM unless noted

Structure (SMILES) | growth
O=[N+]([O-])c1ccccc1/C=N\Nc1ccccc1 | 48.2% (inactive) and 57.9% (inactive)
CN1CCN(Cc2occc(=O)c2O)CCN(C)CCN(Cc2occc(=O)c2O)CC1 | 93.8% (inactive) and 77.4% (inactive)
O=C(Nc1ccc(Br)cc1)c1cc(Br)ccc1O | 14.7% (inactive) and -7.33% (active)
Cn1c(=O)n(-c2ccc(C(C)(C)C#N)cc2)c2c3cc(-c4cnc5ccccc5c4)ccc3ncc21 | -12.2% (active) and -4.13% (active)
CCN(CC)CCC(CNc1c2ccc([N+](=O)[O-])cc2nc2cc(OC)c(OC)cc12)c1ccccc1 (stereo not given) | -11.2% (active) and -82% (active)
CC1(c2ccc3ccccc3c2)CCC(=O)O1 (stereo not given) | 103% (inactive)
O=C(O)CSCc1nc2ccccc2[nH]1 | 104% (inactive)
Cc1cc(C)c(N)c(Br)c1 | 98.1% (inactive) and 87.3% (inactive)
Cc1nnc(NC/C=C/c2ccccc2)s1 | 91.6% (inactive) and 101% (inactive)
Nc1n[nH]c(=S)n1-c1ccc(Cl)cc1 | 97.6% (inactive)
COc1cc(Nc2nc3ccccc3nc2NS(=O)(=O)c2ccc(NC(=O)c3ccc(C)c(OC)c3)cc2)cc(OC)c1 | 35.9% (inactive) and -31.1% (active)
C1CCCCNCCC1 | 101% (inactive)
Cc1cc(=O)[nH]c(O)c1C#N | 97.2% (inactive) and 91% (inactive)
CC1CCCc2sc3nc(NNC(=O)c4cnccn4)n(-c4ccccc4)c(=O)c3c21 (stereo not given) | 10.9% (inactive) and 3.31% (active)
COc1ccccc1C(C)=O | 106% (inactive) and 96.2% (inactive)
CCCCCN(CCCCC)CC(O)c1cc2c(c3ccccc13)CCCC2 (stereo not given) | 51.1% (inactive) and 54.1% (inactive)
O=C(Oc1cccc(OC(=O)c2ccccc2)c1)c1ccccc1 | 102% (inactive)
Nc1ccc(N=Nc2ccc(S(=O)(=O)O)cc2)cc1S(=O)(=O)O | 97.9% (inactive) and 98.3% (inactive)

Structure (SMILES) | growth
CC1CCCC(=O)O1 (stereo not given) | 101% (inactive) and 106% (inactive)
O=C(CCl)c1ccc2c(c1)Nc1ccccc1S2 | 71.2% (inactive) and -3.6% (active)
Cc1ccc2nc3c(nc2c1)-c1cccc2cccc-3c12 | 87.6% (inactive)
Cc1ccc(NCSc2ccc(Cl)cc2)cc1 | 74.3% (inactive) and 62.4% (inactive)
CNc1ccc2nc3ccc(=[N+](C)C)cc-3sc2c1 | -12.4% (active) and -16.3% (active)
COc1ccc2ccccc2c1/C=N/N1CCCCC1 | 94.2% (inactive)
CC(C)(C)c1ccc(O)c(CNC2CCCCC2)c1 | 112% (inactive) and 75.9% (inactive)
Clc1ccc(NC(Nc2ccc(Cl)cc2)C(Cl)(Cl)Cl)cc1 | 67.7% (inactive) and 82.8% (inactive)
O=C(Nc1ccc(Cl)cc1)c1cc2ccccc2cc1O | 15.9% (inactive) and 15.4% (inactive)
O=C(O)C1C2C=CC(C2)C1C(=O)O (stereo not given) | 103% (inactive) and 79.5% (inactive) and 101% (inactive)
CC1=CCC2CC1C2(C)C (stereo not given) | 105% (inactive) and 102% (inactive)
COc1ccc(Cn2c(NCCN=C(N)N)nc(=O)n(Cc3ccc(F)cc3)c2=O)cc1 | 91.4% (inactive) and 87.7% (inactive)
CCN(CC)C(=O)c1cccnc1 | 114% (inactive)
Cn1c(=O)c2[nH]c(CCCCCCCCc3nc4ccccc4[nH]3)nc2n(C)c1=O | 46.6% (inactive) and 44% (inactive)
CC(=O)Nc1ccc2cc3ccc(NC(C)=O)cc3nc2c1 | 81.6% (inactive) and 69.9% (inactive)
COc1cc2nc(N3CCC[C@@H](NC(=O)C4COc5ccccc5O4)C3)nc(N)c2cc1OC (stereo not given in full) | 92.2% (inactive) and 90.3% (inactive)
CC1=C(/C=C/C(C)=C/C=C/C(C)=C/C(=O)Nc2ccc(O)cc2)C(C)(C)CCC1 | 5.78% (active)

same assay, conditions: 30 µM

Structure (SMILES) | growth
CNC(=O)c1cc(Oc2ccc(CC(=O)Nc3cc(C(C)(C)C)nn3C)cc2)ccn1 | 51.7% (inactive)
CC(C)(C)c1cc(NC(=O)Cc2ccc(-c3cnc4cc(-c5cnn(CCN6CCOCC6)c5)ccc4n3)cc2)no1 | 25.5% (inactive)
